Measured values published in PubChem BioAssay (NCI).
This is part of a sample that, as a whole, favours compounds with a hit. Of some 83,000 tested, about 20% had one in any assay.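 A percent growth of 40 corresponds to 60% growth inhibition; 0 means no net growth; -100 means all cells died. Active threshold: below 10.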 Values without a mark were called inactive. The source made the active and inactive calls.

Key:
Assay in all cases: NCI-60 one-dose screen, 48 h (100 = growth as untreated, 0 = no growth, -100 = all killed)
Details in all cases: 10 µM unless noted
[1] = test system: SK-MEL-2 melanoma
[2] = test system: EKVX NSCLC
[3] = test system: SN12C renal
[4] = test system: UO-31 renal
[5] = test system: TK-10 renal
[6] = test system: ACHN renal
[7] = test system: A498 renal
[8] = test system: CCRF-CEM leukemia
[9] = test system: MOLT-4 leukemia
[10] = test system: SR leukemia

COc1ccc(C(=O)c2cc(OC)c(C)c(OC)c2)cc1OC(=O)CCl
growth [1]: 35.4% | growth [2]: 64.4% | growth [3]: 41.5% | growth [4]: 49.9% | growth [5]: 66.5% | growth [6]: 41.5% | growth [7]: 78.5% | growth [8]: 11.9% | growth [9]: 13.6% | growth [10]: 12.5%

COc1ccc(NC(=O)c2sc3nc(C)c(C(C)=O)cc3c2N)cc1
growth [1]: 98.5% | growth [2]: 97.2% | growth [3]: 101% | growth [4]: 105% | growth [5]: 75.2% | growth [6]: 95.3% | growth [7]: 71.1% | growth [8]: 92.2% | growth [9]: 84.9% | growth [10]: 84.3%

OCCNc1nc(NCCO)nc(Nc2ccc(C3=NN(c4ccc(Cl)cc4)C(c4ccc(Cl)cc4)C3)cc2)n1 (stereo not given)
growth [1]: 52% | growth [2]: 65% | growth [3]: 80.1% | growth [4]: 45.5% | growth [5]: 87.6% | growth [6]: 51.1% | growth [7]: 85.7% | growth [8]: 25.1% | growth [9]: 29.4% | growth [10]: 25.5%

COc1cc(C2CC(c3ccc(Nc4nc(NCCO)nc(NCCO)n4)cc3)=NN2c2cc(Cl)cc(Cl)c2)cc(OC)c1OC (stereo not given)
growth [1]: 85% | growth [2]: 35.2% | growth [3]: 13.1% | growth [4]: 49.4% | growth [5]: -25.7% (active) | growth [6]: 67.3% | growth [7]: 96.8% | growth [8]: 19.3% | growth [9]: 16.3% | growth [10]: -9.38% (active)

Nc1c(C(=O)Nc2cccc3ccccc23)sc2nc3c(cc12)CCCCCC3
growth [1]: 5.93% (active) | growth [2]: 41.6% | growth [3]: 46% | growth [4]: 55% | growth [5]: 55.3% | growth [6]: 57.4% | growth [7]: -4.7% (active) | growth [8]: 11.2% | growth [9]: 21% | growth [10]: 19.1%

Cc1c(O)c(=O)ccn1-c1nc2ccccc2s1
growth [1]: 90.5% | growth [2]: 45.3% | growth [3]: 98.9% | growth [4]: 47.6% | growth [5]: 91.2% | growth [6]: 60.6% | growth [7]: 95.8% | growth [8]: 82.7% | growth [9]: 103% | growth [10]: 91.3%

C=C1C(=O)O[C@H]2[C@H]1CC/C(COC(=O)CCCCCCCCC(=O)OC/C1=C/CC[C@@]3(C)O[C@H]3[C@H]3OC(=O)C(=C)[C@@H]3CC1)=C\CC[C@@]1(C)O[C@@H]21
growth [1]: 22% | growth [2]: 8.84% (active) | growth [3]: -1.39% (active) | growth [4]: -75.2% (active) | growth [5]: 0.838% (active) | growth [6]: -23.2% (active) | growth [7]: 96.8% | growth [8]: 2.5% (active) | growth [9]: 3.83% (active) | growth [10]: -2.09% (active)

C#C[C@@]1(O)[C@@H](CO)O[C@@H](n2cc(Cl)c3c(N)ccnc32)[C@@H]1O
growth [1]: 76.9% | growth [2]: 89.7% | growth [3]: 78.8% | growth [4]: 72.2% | growth [5]: 122% | growth [6]: 64.8% | growth [7]: 87.7% | growth [8]: 58.4% | growth [9]: 45.6% | growth [10]: 68.9%

COC(=O)c1oc2c(C(=O)/C=C/c3ccc(OC)cc3)c(OCCCN3CCCCC3)ccc2c1C
growth [1]: 53.5% | growth [2]: 28% | growth [3]: 22.5% | growth [4]: 12.2% | growth [5]: 35.2% | growth [6]: 28% | growth [7]: 83.6% | growth [8]: -46.2% (active) | growth [9]: -31.4% (active) | growth [10]: -31% (active)

O=C(O)C(C(=O)O)c1cccc2ccccc12
growth [1]: 95.2% | growth [2]: 108% | growth [3]: 100% | growth [4]: 88.5% | growth [5]: 89.3% | growth [6]: 105% | growth [7]: 85.6% | growth [8]: 92.2% | growth [9]: 94.4% | growth [10]: 90.6%

N#C/C(=C/c1ccc(O)c([N+](=O)[O-])c1)c1nc(-c2ccc([N+](=O)[O-])cc2)cs1
growth [1]: 16.9% | growth [2]: 26.5% | growth [3]: 36.3% | growth [4]: 37.6% | growth [5]: 52.7% | growth [6]: 36.1% | growth [7]: 21.3% | growth [8]: 25.5% | growth [9]: 25.1% | growth [10]: 47.7%

COc1ccc2c(c1)C1(C(=O)N2)C(C#N)=C(c2ccccc2)Nc2c1c(-c1ccccc1)nn2-c1ccccc1 (stereo not given)
growth [1]: 84.9% | growth [2]: 78.4% | growth [3]: 1.61% (active) | growth [4]: 80.1% | growth [5]: 90.7% | growth [6]: 88.2% | growth [7]: 50.1% | growth [8]: 16.6% | growth [9]: 38.2% | growth [10]: 21.5%

C#CCOC(=O)[C@]1(C)CCC[C@]2(C)[C@H]3C[C@H]4C(C(C)C)=C[C@]3(CC[C@H]21)[C@@H]1C(=O)CCC(=O)[C@@H]14
growth [1]: 88.2% | growth [2]: 76.1% | growth [3]: 86.8% | growth [4]: 74.7% | growth [5]: 90.7% | growth [6]: 93.5% | growth [7]: 66.5% | growth [8]: 67.1% | growth [9]: 73.5% | growth [10]: 64.9%

O=c1[nH]nc(-c2ccccc2)c2sc(NC(=S)Nc3ccc(Cl)cc3)nc12
growth [1]: 85.5% | growth [2]: 83% | growth [3]: 103% | growth [4]: 84.4% | growth [5]: 96.5% | growth [6]: 102% | growth [7]: 86% | growth [8]: 99.2% | growth [9]: 79.6% | growth [10]: 91.7%

O=C(NC[C@H](O)CN1CCc2ccccc2C1)c1cc(NC2COC2)ncn1
growth [1]: 94.4% | growth [2]: 111% | growth [3]: 95.5% | growth [4]: 78.2% | growth [5]: 96.4% | growth [6]: 95.9% | growth [7]: 116% | growth [8]: 98.3% | growth [9]: 88% | growth [10]: 97.2%

COc1ccc2[nH]c(=O)c(/C=C/C(=O)c3ccccc3OC)cc2c1
growth [1]: -2.52% (active) | growth [2]: 37.8% | growth [3]: 8.57% (active) | growth [5]: 42% | growth [6]: 38.8% | growth [7]: 21.7% | growth [8]: 7.53% (active) | growth [9]: 10.9% | growth [10]: 2.69% (active)

Nc1n[nH]c2cccc(C#Cc3cccc(NC(=O)c4cc(N5CCOCC5)cc(C(F)(F)F)c4)c3)c12
growth [1]: 0.377% (active) | growth [2]: 59.9% | growth [3]: 57.6% | growth [4]: 17.5% | growth [5]: 36.5% | growth [6]: 25.3% | growth [7]: -5.08% (active) | growth [9]: 30.4% | growth [10]: 43.5%

COC(=O)c1nc(-c2ccccc2)oc1S(=O)(=O)n1nc(C)cc1N
growth [1]: 80.3% | growth [2]: 87.8% | growth [3]: 58.5% | growth [4]: 51.4% | growth [5]: 73.5% | growth [6]: -86.2% (active) | growth [7]: 99.9% | growth [9]: 14.6% | growth [10]: 3.74% (active)

COc1cc(NC(=O)Nc2cnc(Nc3ccc(N4CCOCC4)cc3)nc2Oc2ccc(C(F)(F)F)cc2)cc(OC)c1
growth [1]: 108% | growth [2]: 106% | growth [3]: 102% | growth [4]: 84.7% | growth [5]: 116% | growth [6]: 105% | growth [7]: 110% | growth [9]: 90.5% | growth [10]: 79.9%

CNS(=O)(=O)c1cccc(-c2ccc3c4c(n(C)c(=O)c3c2)-c2ccccc2C4=O)c1
growth [1]: 113% | growth [2]: 51.7% | growth [3]: 19.5% | growth [4]: 35.4% | growth [5]: 85.5% | growth [6]: 0.944% (active) | growth [7]: 72.1% | growth [9]: -1.83% (active) | growth [10]: 3.35% (active)

Nc1cc(N)nc(SCC(=O)O)n1
growth [1]: 99.7% | growth [2]: 106% | growth [3]: 103% | growth [4]: 94.4% | growth [5]: 98.2% | growth [6]: 109% | growth [7]: 89.4% | growth [8]: 96.2% | growth [9]: 103% | growth [10]: 92.3%

C=C1C(=O)O[C@H]2[C@H]1CC/C(COC(=O)CCCCCCC(=O)OC/C1=C/CC[C@@]3(C)O[C@H]3[C@H]3OC(=O)C(=C)[C@@H]3CC1)=C\CC[C@@]1(C)O[C@@H]21
growth [1]: 84.6% | growth [2]: 24.6% | growth [3]: 6.29% (active) | growth [4]: -21.8% (active) | growth [5]: -5.79% (active) | growth [6]: -38.6% (active) | growth [7]: 96.3% | growth [9]: 2.4% (active) | growth [10]: -2.74% (active)

O=C1NC(c2ccc(F)cc2)N=C2C(c3ccccc3)=NOC12 (stereo not given)
growth [1]: 108% | growth [2]: 99.8% | growth [3]: 104% | growth [4]: 97.4% | growth [5]: 106% | growth [6]: 107% | growth [7]: 104% | growth [8]: 102% | growth [9]: 116% | growth [10]: 112%

O=C1CC23OC4ON=C(Br)C4C2C(O)c2ccccc2N13 (stereo not given)
growth [1]: 89.8% | growth [2]: 92.1% | growth [3]: 101% | growth [4]: 63.4% | growth [5]: 132% | growth [6]: 94.3% | growth [7]: 118% | growth [9]: 99.6% | growth [10]: 107%

CCCn1cc(/C=N\N=C2\C(=O)Nc3ccc(C)cc32)c2ccccc21
growth [1]: 35.1% | growth [2]: 50.5% | growth [3]: 49.9% | growth [4]: 60% | growth [5]: 107% | growth [6]: 55.7% | growth [7]: 57.2% | growth [9]: -9.9% (active) | growth [10]: 11.6%

Nc1c(C(=O)Nc2ccccn2)sc2nc3c(cc12)C(=O)CCC3
growth [1]: 32.9% | growth [2]: 34.4% | growth [3]: 43.6% | growth [4]: 59.3% | growth [5]: 64.2% | growth [6]: 59.5% | growth [7]: 2.05% (active) | growth [9]: 69.7% | growth [10]: 40.6%

c1ccc(Sc2ncccn2)nc1
growth [1]: 107% | growth [2]: 106% | growth [3]: 106% | growth [4]: 87.9% | growth [5]: 109% | growth [6]: 98.2% | growth [7]: 92.9% | growth [9]: 98.4% | growth [10]: 95.5%
